GPR151 ag = human GPR151 activation; Q8TDV0; PathHunter beta-arrestin GPR151 cells, luminescence; activation, % at 11.2 µM; hit rate 1% among 650,000; in the data active means activation above about 4.9%;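 further: 0% = median of compound wells and 100% = cells with positive control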
MITF primary = human MITF inhibition, primary screen | inhibition, % at 2.6 µM | AlphaScreen MITF homodimerization, bead proximity signal | hit rate 0.91% among 650,000 | O75030; in the data active means inhibition above about 50%;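 further: 0% = vehicle wells with protein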
FBW7 act = human FBW7 E3 ligase activation, primary screen; AlphaScreen FBW7–phospho-cyclin E peptide binding, activator screen; normalized activity (activation), % at 26.1 µM; hit rate 0.13% among 650,000; AID 1259310; in the data active means normalized activity above about 1.9%;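 further: purified mutant Fbw7 with reduced substrate affinity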
Target sequence (Q969H0 whole entry, looked up): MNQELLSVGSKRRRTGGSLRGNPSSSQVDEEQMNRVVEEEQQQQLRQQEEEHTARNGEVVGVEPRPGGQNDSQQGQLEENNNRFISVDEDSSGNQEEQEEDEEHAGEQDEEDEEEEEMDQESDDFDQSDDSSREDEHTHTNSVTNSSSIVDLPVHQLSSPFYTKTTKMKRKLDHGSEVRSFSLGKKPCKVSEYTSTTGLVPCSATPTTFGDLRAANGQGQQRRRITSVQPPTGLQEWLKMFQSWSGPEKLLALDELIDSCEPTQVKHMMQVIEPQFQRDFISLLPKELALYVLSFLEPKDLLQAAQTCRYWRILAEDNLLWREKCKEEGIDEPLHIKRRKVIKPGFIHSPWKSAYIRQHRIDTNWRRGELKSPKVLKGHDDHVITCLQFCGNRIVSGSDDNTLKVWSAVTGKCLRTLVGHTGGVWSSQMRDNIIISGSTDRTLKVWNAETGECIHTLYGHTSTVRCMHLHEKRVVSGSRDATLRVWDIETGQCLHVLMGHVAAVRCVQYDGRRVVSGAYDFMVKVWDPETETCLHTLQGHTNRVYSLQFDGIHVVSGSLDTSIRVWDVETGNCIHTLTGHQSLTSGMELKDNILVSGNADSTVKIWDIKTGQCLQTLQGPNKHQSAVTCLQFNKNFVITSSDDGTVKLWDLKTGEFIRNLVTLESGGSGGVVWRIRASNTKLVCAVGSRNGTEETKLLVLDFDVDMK
TEAD-YAP inh = TEAD-YAP interaction inhibition | inhibition, % at 9.12 µM | HEK-TIYL cells, TEAD-Gal4/YAP UAS-luciferase luminescence | hit rate 1.4% among 640,000 | AID 1259422; in the data active means inhibition above about 32%;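 further: 0% = median of test compound wells and 100% = reference inhibitor wells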
* hit, by the source's call. In the library only some 3.4% were active in any assay of this set; here they are far more common.

SMILES | GPR151 ag | MITF primary | FBW7 act | TEAD-YAP inh
CC(C(=O)Nc1ccc(Cl)cn1)N1Cc2ccccc2C1=O (stereo not drawn) | -0.8 | -10.6 | 0.2 | 84.6*
CCn1c(=N)c(C(=O)NC2CCCC2)cc2c(=O)n3cccc(C)c3nc21 | 0.6 | -0.3 | -0.5 | 14.2
CCNc1nc(NCc2cccnc2)c2ncn(C(C)C)c2n1 | -0.7 | 5.0 | -0.1 | -0.1
N#Cc1ccc(C(=O)N2CCN(c3c(Cl)cccc3[N+](=O)[O-])CC2)c(F)c1 | 0.8 | 21.2 | 0.0 | -8.7
O=C(CNCc1cccnc1)Nc1ccc(OC(F)(F)F)cc1 | -1.1 | -8.1 | 0.0 | 1.3
CC(=O)Nc1ccc(Nc2nc(Nc3ncccn3)nc3c2ncn3-c2ccsc2)cc1 | -1.5 | 1.2 | 0.4 | 49.8*
Cc1nnc(N/N=C/c2cc(Br)ccc2O)[nH]c1=O | 0.6 | 114.4* | -0.5 | 90.4*
O=C(NC1CCCC1)C(c1ccco1)N(Cc1cccs1)C(=O)c1ccco1 (stereo not drawn) | 1.3 | 8.4 | 0.1 | -5.4
COc1ccccc1C(=O)Nn1c(-c2ccc(C(C)(C)C)cc2)nc2ccccc2c1=O | -0.2 | 17.3 | 0.0 | 39.7*
COc1cc(/C=C2\C(=O)ON=C2C)cc(Cl)c1OC(C)C | -0.2 | 75.4* | 0.0 | -3.6
CC1=C(C#N)C(c2cc(Br)ccc2OC(F)F)C(C#N)=C(C)N1 | 2.4 | 8.0 | 0.0 | 11.2
CCN(CC)S(=O)(=O)c1ccc(N=Cc2c(O)[nH]c(=S)[nH]c2=O)cc1 | -0.8 | 1.4 | 0.0 | 0.6
CCN1CCN(CCCNC(=O)COc2cc(=O)n(C)c3ccccc23)CC1 | 1.1 | 17.6 | 0.0 | -0.2
CS(=O)(=O)Nc1cccc(-c2cnc3ccc(NCCCO)nn23)c1 | 0.7 | -4.7 | 0.1 | 57.6*
Cc1ccc(NC(=O)CCCC(=O)O)cc1NC(=O)c1ccc(Cl)cc1 | -0.3 | 13.9 | 0.5 | 15.4
CCOc1ccc2c(c1)C(C)=CC(C)(C)N2S(=O)(=O)c1ccc(Cl)cc1 | -0.1 | 5.2 | -0.1 | 60.3*
O=C(N/N=C/c1ccccc1)c1n[nH]c2c1CCCC2 | 0.3 | 8.1 | 0.0 | 69.5*
CCOC(=O)C1=C(C)NC2=C(C(=O)CC(c3cccs3)C2)C1c1ccc(C)s1 (stereo not drawn) | -0.4 | -2.5 | 0.2 | 14.6
Cc1oc2ccc(Cl)cc2[n+]1CCCS(=O)(=O)O | -0.8 | 8.1 | 1.5 | 9.2
CC(=O)c1c(C)[nH]c(C(=O)COC(=O)CCCN2C(=O)c3ccccc3C2=O)c1C | 0.4 | 7.1 | -0.1 | 6.2
Cc1cnc(NCc2ccc3c(c2)OCO3)nc1Nc1ccc(N2CCOCC2)cc1 | -0.6 | 16.1 | 0.1 | 42.2*
O=C(Nc1ccc(N2CCOCC2)c(Cl)c1)C(Cl)(Cl)Cl | -0.1 | -13.2 | 0.4 | -18.8
O=C(O)c1cccc2c1NC(c1cccc(Br)c1)C1CC=CC21 (stereo not drawn) | 1.2 | 23.7 | 0.0 | 8.2
COC(=O)C(NC(=O)C(F)(F)F)(c1c(C)[nH]n(-c2ccccc2)c1=O)C(F)(F)F (stereo not drawn) | -0.2 | -2.9 | -0.1 | 0.7
C=CCN1C(=O)C(O)(CC(=O)c2c(C)cc(C)cc2C)c2ccccc21 (stereo not drawn) | -0.3 | 16.7 | -0.3 | -1.0
SMILES | GPR151 ag | MITF primary | FBW7 act | TEAD-YAP inh
Cn1c(CC(=O)NNC(=O)CCS(=O)(=O)c2ccccc2Cl)nc2ccccc21 | -0.9 | 8.2 | -0.1 | 3.8
CCCCOc1c(Br)cc(C2NC(=O)NC(C)=C2C(=O)OC)cc1OC (stereo not drawn) | 1.4 | 9.3 | 0.2 | 35.0*
COc1ccccc1-n1c(SCC(=O)NC(C)(C)C)nnc1-c1ccccn1 | -0.5 | 1.8 | 0.1 | 10.3
C/C(=N/NC(=O)c1cc2ccccc2cc1O)c1cc2ccc(O)cc2oc1=O | -2.7 | 17.9 | -0.1 | 5.7
CN(C)c1ccc(N2C(=O)CSC2=S)cc1 | 0.2 | 53.5* | -0.5 | 5.6
CCCOC(=O)c1cccc(NC(=O)COc2ccccc2Br)c1 | -0.3 | 6.6 | 0.2 | 50.4*
Cc1ccc(-c2ccccc2)n1-c1ccc(C(=O)O)cc1 | -1.5 | 0.0 | -0.2 | -9.4
c1ccc(-c2nc(NC3CCCCC3)c3ccccc3n2)cc1 | 0.9 | 9.2 | 0.0 | 7.7
CCOC(=O)c1ccc(NC(=O)/C(=C/c2cccc(Br)c2)NC(=O)c2ccco2)cc1 | -1.2 | -4.6 | 0.1 | 13.2
COc1cccc(Oc2c(C)oc3cc(OS(C)(=O)=O)ccc3c2=O)c1 | 0.7 | -4.5 | 0.0 | 44.1*
COc1ccc(C(CNC(=O)c2ccc(Br)cc2)N(C)C)cc1 (stereo not drawn) | 0.8 | 10.4 | 0.0 | 6.2
Nc1cc(N=Cc2c(O)[nH]c(=S)[nH]c2=O)ccc1O | 2.4 | 91.7* | -1.0 | 5.5
N#CC1=C(N)Oc2cc3ccccc3cc2C1c1ccc(F)cc1 (stereo not drawn) | 3.2 | -6.5 | -0.1 | 47.0*
c1cc(Cn2ccnc2)cc(Nc2nccc(-c3cncc(N4CCOCC4)c3)n2)c1 | 0.7 | -4.7 | -0.8 | 87.3*
COc1ccc(OC)c(C2NC(=O)c3[nH]nc(-c4ccc(C)cc4)c32)c1 (stereo not drawn) | 1.5 | 7.8 | 0.1 | 61.8*
O/N=C/c1ccccc1OCc1ccc(F)cc1 | 0.7 | -4.0 | 0.1 | -6.8
CCOc1ccccc1-c1cc(C(=O)N/N=C(\C)c2cccs2)[nH]n1 | -0.4 | 11.1 | 0.0 | 48.7*
COc1ccc2c(c1)CC(C(=O)Nc1ccc(-c3cn[nH]c3)cc1OCCCO)CO2 (stereo not drawn) | 1.8 | 16.6 | 0.1 | -1.3
Cc1ccc(C)c(N2CCN(C(=O)Cn3ncc4c(=O)oc5ccccc5c43)CC2)c1 | -0.1 | 15.8 | 0.5 | 1.1
CCCOc1ccc(C2NC(=O)NC(C)=C2C(=O)OC2CCCCCC2)cc1 (stereo not drawn) | 0.6 | -13.3 | 0.0 | 1.8
CCCOc1ccc(C2C(C(=O)OC)=CN(CCC)C=C2C(=O)OC)cc1 | 2.2 | 5.9 | 3.0* | -5.4
COc1ccccc1Cc1nc2cc(C)c(C)cc2[nH]c1=O | 0.6 | 6.8 | 0.0 | 7.0
CCCNc1cc(N2CCCC2CO)ncn1 (stereo not drawn) | 0.5 | 4.8 | 0.0 | -5.6
O=[N+]([O-])c1ccc(S(=O)(=O)N2CCN(S(=O)(=O)N3CCOCC3)CC2)cc1 | 2.9 | -3.1 | 0.0 | 11.8
COc1cc(NC(=O)c2cccc(-c3cccc(N)c3)n2)cc(OC)c1OC | 2.8 | -0.6 | 0.0 | 34.1*
CCN(CC)Cc1c(C(=O)N/N=C/c2ccccc2Cl)nnn1-c1nonc1N | 0.0 | -2.2 | 0.0 | -12.9
CCOC(=O)C1CCN(c2c(Nc3cccc(SC)c3)c(=O)c2=O)CC1 | -0.2 | 0.6 | 0.0 | 55.4*
O=C(CSc1ccccn1)NC12CC3CC(CC(C3)C1)C2 | -0.2 | -10.2 | 0.0 | 0.6
O=C(COc1ccccc1-c1ccccc1)N/N=C/c1ccccn1 | 1.0 | 11.7 | -0.1 | 51.5*
